Pf growth 48h – P. falciparum growth inhibition at 48 hours (one generation); P. falciparum luciferase growth in erythrocytes, 48 h; Potency, µM (doses to about 28.7 µM), inactives show top-dose activity change, negative = inhibition, actives largely listed as inhibitors; 310,000 tested, 5.9% active; AID 504832; also: potency is read from the fitted curve at half-maximal effect; % is scaled to controls: 0 for no effect and ±100 for the full control effect
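First compound was added to culture medium, then infected red cells at 0.1% parasitemia and 2% hematocrit (final). After incubation at 37 C under 5% CO2, luciferase detection reagent was dispensed and light output recorded.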
Shiga inhibitor – blocks Shiga toxin action in Vero cells; Vero cells, Shiga toxin protein synthesis inhibition reporter; 290,000 tested, 9.2% active; inhibition, % at 38.7 µM; AID 2315; in the data active = inhibition mostly above about 28%, no sharp cut-off; inactive = mostly below about 43%; also: 0% is about no effect
Pf growth 96h – P. falciparum growth inhibition at 96 hours; P. falciparum luciferase reporter growth, 96 h; Potency, µM (titrated, usually from 28.7 µM), inactives show at the top dose activity change, negative = inhibition, hits mostly inhibitors; 320,000 tested, 6.9% active; AID 504834; also: potency is read from the fitted curve at half-maximal effect; % is scaled to controls: 0 for no effect and ±100 for the full control effect
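Luminescence readout: decreased luciferase signal marks inhibited growth of reporter-expressing P. falciparum in infected red cells (2% hematocrit, 0.05% parasitemia final), exposed to compound two generations (96 h, 37 C, 5% CO2).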
CHX counter – counter-screen hit for Shiga toxin inhibitors, cycloheximide; cell reporter, cycloheximide protein synthesis inhibition counterscreen; max response, %; 300,000 tested, 12% active; AID 2314; in the data active = max response mostly above about 13%, no sharp cut-off; inactive = mostly below about 14%; also: read at 38.3 µM for the half of the compounds with a filed dose; 0% is about no effect
LmPK inhibitor – inhibitors of Leishmania mexicana pyruvate kinase | Q27686 | purified LmPK, Kinase-Glo ATP luminescence, 1 h | Potency, µM (top dose mostly 57.5 µM), for the others: top-dose activity change, negative = inhibition, hits mostly inhibitors | 290,000 tested, 0.37% active; also: potency is read from the fitted curve at half-maximal effect; % is scaled to controls: 0 for no effect and ±100 for the full control effect
Target sequence (Q27686 whole entry, looked up): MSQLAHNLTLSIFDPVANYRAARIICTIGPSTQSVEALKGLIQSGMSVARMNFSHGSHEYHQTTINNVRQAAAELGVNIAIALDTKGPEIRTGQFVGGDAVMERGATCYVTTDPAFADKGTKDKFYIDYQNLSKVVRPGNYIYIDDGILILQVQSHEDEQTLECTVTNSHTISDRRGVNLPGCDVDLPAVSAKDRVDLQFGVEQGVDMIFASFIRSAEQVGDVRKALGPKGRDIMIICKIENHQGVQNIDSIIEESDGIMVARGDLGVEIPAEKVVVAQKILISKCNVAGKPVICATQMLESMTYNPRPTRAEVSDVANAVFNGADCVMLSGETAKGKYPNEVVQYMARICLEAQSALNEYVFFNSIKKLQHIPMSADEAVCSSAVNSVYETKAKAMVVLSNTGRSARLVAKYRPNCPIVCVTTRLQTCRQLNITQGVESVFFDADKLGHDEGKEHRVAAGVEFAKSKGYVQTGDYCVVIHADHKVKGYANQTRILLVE
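Purified LmPK (0.1 nM) converted ADP (0.1 mM) to ATP with PEP (0.5 mM) in imidazole buffer pH 7.2 with KCl and MgCl2, 1 h at room temperature. ATP was read by Kinase-Glo luminescence; data normalized to uninhibited and no-enzyme controls.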
* hit, by the source's call; ? = inconclusive; · = no result given; [ ] = remark or other dose. Rows were chosen to be rich in hits. Some 22% of all compounds tested hit in one or more screens of this group. Unless noted, calls follow the shape of the dose curve; as a rule, active = well fitted inhibition curve with a large enough effect; inconclusive = small, poorly fitted or top-dose-only effect, or another doubt; inactive = no such curve, though single readings can be large or run the other way.

SMILES	Pf growth 48h	Shiga inhibitor	Pf growth 96h	CHX counter	LmPK inhibitor
Cn1cc(-c2ccccc2C(=O)O)c(=O)c2cc(Cl)ccc21	2.4%	-6.9	-0.9%	-3.3	1.4%
Cc1cc(N=NC(=O)c2ccccc2O)c2ccccc2c1O	55.1%	125.8*	?	40.0*	-9.7%
CC(C)c1cc(C(=O)Nc2cc(Cl)ccc2O)no1	?	142.8*	?	67.9*	-1.8%
Nc1cccnc1Oc1ccc(F)cc1	1.2%	25.2	18.4%	14.0*	-2.1%
c1ccc(-c2ccccc2OCCCCn2ccnc2)cc1	11.7µM*	-6.6	?	1.4	1.8%
FC(F)(F)c1cccc(NC(=S)NNC(=S)Nc2ccc(Cl)cc2)c1	?	24.5	11.7µM*	2.9	-0.2%
Cc1ccc(S(=O)(=O)N/N=C2/CC(c3ccccc3)Oc3ccccc32)cc1[N+](=O)[O-] (configuration not stated)	·	38.7*	4.3%	55.2*	8.7%
COc1ccc(CNC(=O)C(c2ccco2)N(C(=O)c2ccccn2)c2ccccc2)cc1 (configuration not stated)	101.8%	83.6*	?	38.1*	6.9%
CCN(CCCNC(=O)CCc1nc(-c2ccc(OC)cc2)no1)c1cccc(C)c1	·	27.7	13.1µM*	-2.2	4.7%
CN(Cc1ccccc1)c1ccc(C(CC(N)=O)NC(=O)c2ccccc2)cc1[N+](=O)[O-] (configuration not stated)	9.0%	-10.7	?	-0.2	-0.4%
O=C(Cn1cc(SCc2cccc(Cl)c2)c2ccccc21)N1CCOCC1	59.8%	26.9	42.5%	48.5*	-5.1%
Cn1c(=O)c2c(nc(SCCN3CCOCC3)n2C)n(C)c1=O	?	-10.8	3.7µM*	-3.5	-4.5%
NNc1ccccc1C(F)(F)F	59.8%	62.8	41.6%	28.2*	1.7%
CC(=O)NCCc1nc2cc(NC(=O)c3cccs3)ccc2n1C	18.4%	22.6	-35.1%	21.8	-9.7%
COc1ccccc1C(C)NS(=O)(=O)c1cccs1 (configuration not stated)	16.1%	-6.1	2.3%	-8.7	5.1%
COc1ccccc1CNc1ccc(N2CCOCC2)c(C(=O)O)c1	13.2%	-6.8	13.1µM*	3.3	0.0%
CCn1ncc(Br)c1C(=O)Nc1ccc(C(C)C)cc1	-7.7%[0.00184 µM]	69.0*	?	63.7*	-0.3%
CCOC(=O)c1cc(C)n(Cc2ccc(OCC)c(OC)c2)c1C	1.65µM*	17.5	·	8.0	9.5%
COc1ccc(Nc2ncnc3c2cnn3-c2ccccc2)cc1OC	24.1%	11.2	?	0.3	-1.3%
O=C(NCc1ccccc1OC(F)(F)F)C1CCC(=O)N(C2CC2)C1 (configuration not stated)	21.2%	-8.4	11.7µM*	1.1	-6.2%
COC(=O)c1ccc(NC(=O)c2cc(-c3ccccn3)nc3ccccc23)cc1	15.7%	-9.2	-36.7%[5.75 µM]	-5.8	0.9%
O=C(N/N=C/c1ccc2c(c1)OCO2)c1cccnc1	26.5%	103.5*	18.1%	48.0*	-16.4%
Cc1cc(C)cc(NC(=S)Nc2ccc(Cl)c(Cl)c2)c1	13.1µM*	-11.8	13.2%	-2.2	1.2%
c1ccc(-c2nnc3sc(CN4CCc5ccccc54)cn23)cc1	10.4µM*	46.3*	?	24.2	2.1%
CC(NC1c2ccccc2-c2ccccc21)c1ccccc1 (configuration not stated)	?	-5.2	?	-10.4	-0.8%
SMILES	Pf growth 48h	Shiga inhibitor	Pf growth 96h	CHX counter	LmPK inhibitor
CCCN(CCC)CC(O)Cn1cc(/C=C/C(=O)c2cccs2)c2ccccc21 (configuration not stated)	7.38µM*	-6.0	2.4%	-1.5	7.2%
CC(=O)N/C(=C\c1ccccc1)C(=O)OC(C)C(=O)Nc1ccccc1F (configuration not stated)	-27.5%	·	?	·	·
O=C(Nc1ccccc1C(F)(F)F)c1c(F)cccc1Cl	-2.7%	-4.1	?	-5.2	0.4%
Cc1ccc(SCCC(=O)N(C)CC(=O)Nc2c(C)cccc2C)cc1	-20.1%	-11.4	?	2.7	-8.1%
N=c1c2c(ncn1CCN1CCOCC1)Oc1ccc3ccccc3c1C2c1ccccc1 (configuration not stated)	·	-8.3	4.65µM*	-3.4	0.3%
CCOC(=O)N1CCN(CCC(=O)Nc2cccc(C)c2)CC1	4.8%	11.5	?	-1.5	-0.4%
c1ccc(-c2ccccc2OCCCN2CCOCC2)cc1	26.3%	20.7	9.0%	27.7*	1.2%
Cn1nc(C(C)(C)C)c([N+](=O)[O-])c1C(=O)NC1CCCCC1	-1.7%	1.2	11.7%	6.6	0.4%
O=C(COC(=O)C1CCN(c2ccc(C(F)(F)F)cn2)CC1)NCc1ccccc1	19.6%	·	-11.6%	·	·
COc1ccc(S(=O)Cc2ccc(C(=O)NC3CC3)o2)cc1 (configuration not stated)	11.4%	13.6	-4.7%	-3.8	-2.6%
CCN(CC(=O)Nc1sc2c(c1C#N)CCC(C)C2)CC(=O)NC1CCS(=O)(=O)C1 (configuration not stated)	0.0%	42.0*	11.7µM*	19.0*	1.0%
O=C1c2ccccc2C(=O)c2c1ccc(C(=O)N1CCCCC1)c2NCCO	-4.1%	-13.4	14.6%	-4.4	-24.5%
COc1ccc(CCNC(=O)c2ccc([N+](=O)[O-])cc2)cc1	-1.5%	-3.4	-13.8%	-2.4	1.7%
O=C(NCc1ccccc1F)C1CCCN1C(=O)Nc1ccc(F)cc1 (configuration not stated)	5.7%	·	0.0%	-1.7	-2.1%
c1ccc(-c2nc3c4ccccc4ccn3c2CN2CCCCC2)cc1	?	35.2	?	11.1	-3.9%
CCC1CCc2sc(C(=O)NCC(c3ccc(OC)cc3)N3CCCC3)cc2C1 (configuration not stated)	11.7µM*	·	?	·	·
Cc1c(C(=O)c2ccccc2)c(=O)n(C)c(=O)n1C	21.4%	-3.1	49.9%	-2.5	4.0%
Cc1ccc(/C=C2\Oc3c(ccc(O)c3CN3CCN(C)CC3)C2=O)cc1	?	21.6	?	-0.2	-19.6%
CC(O)CNc1nc2ccccc2n1-c1ncnc2sc3c(c12)CCC3 (configuration not stated)	·	0.6	4.15µM*	1.6	10.3%
CC(=O)c1ccc(NC(=S)NC2CCCC(C)C2C)cc1 (configuration not stated)	12.8%[5.75 µM]	48.1*	3.4%	17.1*	3.9%
COc1ccc(C(=O)NCC(C)C)c(OC)c1	?	14.9	9.28µM*	11.7	0.3%
CC(=O)c1ccc(NC(=O)CSc2ccc(-c3ccc(-n4cccn4)cc3)nn2)cc1	13.9%	·	45.5%	·	·
CCOC(=O)Cn1c(-c2cccnc2Cl)nc2cc(Cl)c(Cl)cc21	30.2%	-1.8	42.3%	-3.3	2.4%
CCOc1ccccc1CNC(=O)C1CCCN(c2nc3ccccc3o2)C1 (configuration not stated)	12.0%	-5.8	3.7µM*	1.1	-2.0%
CCn1cc(C(=O)NCc2ccc(Cl)cc2)c(=O)c2cc(S(=O)(=O)N(C)C)ccc21	?	1.2	-4.9%	-4.6	-3.3%

High-throughput results from PubChem.
